Compound activity (PubChem BioAssay)
An excerpt weighted towards active compounds, which were near 2.8% of everything screened.
LMP1 NFkB inh: inhibitors of Epstein-Barr LMP1-induced NF-kappaB reporter; AID 504558; inhibition, % at 12.5 µM; 350,000 tested, 0.69% active; LMP1-induced NF-kappaB luciferase reporter cells, luminescence; in the data active = inhibition above about 41%
MITF TRPM1 inh: reduces MITF-dependent TRPM1 promoter luciferase signal; SK-MEL-5 TRPM1 promoter luciferase, 24 h; 330,000 tested, 0.83% active; inhibition, % at 12.5 µM;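 active = mean inhibition across replicates of 60% or more, whatever share of single replicates reaches that level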
Peg3 promoter: inhibitors of Peg3 promoter. HeLa PEG-Prom luciferase reporter, luminescence, overnight. inhibition, % at 20 µM. 360,000 tested, 1.7% active. AID 588405;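 active = inhibition of at least 50% at 20 µM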
Shn3 inh set2: inhibitors of Schnurri-3 3'UTR reporter in osteoblasts; Clone20 osteoblast Shn3 3'UTR firefly luciferase, 24 h; inhibition, % at 12.5 µM; 360,000 tested, 0.52% active; AID 588674;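 active = mean inhibition of at least 75% with every replicate also reaching 75%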
HIF-2a inh: inhibitors of HIF-2a | 786-0 RCC cells HIF-2a reporter, luciferase luminescence, overnight | 360,000 tested, 0.72% active | inhibition, % at 18.8 µM;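 active = inhibition of the luminescence signal of 40% or more relative to plate controls, in a single-dose primary screen at 18.75 µM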
PAX8 inh HTS: lowers PAX8-driven luciferase in RMG-I cells; RMG-I TPO-luciferase reporter, SteadyGlo, 24 h; inhibition, % at 12.6 µM; 360,000 tested, 1.2% active; AID 652154;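 active = mean replicate inhibition at least 60% with every replicate also reaching 60%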;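 also: luciferase light reporting Pax8 driven TPO promoter activity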
A number is an active result; . = inactive; / = not tested or not shown.

SMILES	LMP1 NFkB inh	MITF TRPM1 inh	Peg3 promoter	Shn3 inh set2	HIF-2a inh	PAX8 inh HTS
Cc1ccc(NC(=O)c2ccc(OCC3CCCO3)cc2)c(C)c1 (centres undefined)	.	/	.	.	.	.
CCN(CC)CCNC(=O)c1ccc(NC(=O)c2cccc(S(=O)(=O)N3c4ccccc4CC3C)c2)cc1 (centres undefined)	.	93	86	.	.	.
CCOc1ccc2c(C)c(Cl)c(=O)oc2c1	64	.	.	.	.	/
COc1ccccc1N1CCN(c2ncnc3c2oc2ccccc23)CC1	.	.	57.5	.	.	/
COc1cccc(C(=O)Nc2nc(-c3ccc(S(=O)(=O)N4CCOCC4)cc3)cs2)c1	.	.	68	.	.	/
CC1=C(C)/C(=N\OS(=O)(=O)c2ccc(C)cc2)C=CC1=O	.	.	106	95	88	63
Cc1cccc(C)c1NC(=O)Cn1nnc(-c2ccc(CN3CCC(C)CC3)cc2)n1	.	.	.	.	.	.
O=C(/C=C\c1ccccc1)NCC(=O)N/N=C/c1ccc(O)cc1O	.	67.3	.	.	.	/
C[C@@H]1CN([C@@H](C)CO)C(=O)c2cccc(NS(=O)(=O)c3ccc(F)cc3)c2O[C@H]1CN(C)S(=O)(=O)c1ccccc1	/	/	/	/	/	.
C[C@H](CO)N1C[C@H](C)[C@@H](CN(C)CC2CC2)OCCCC[C@H](C)Oc2ccc(NS(C)(=O)=O)cc2C1=O	/	/	/	/	/	.
Cc1nc2cc(N3CCCCC3)c(NC(=O)c3ccncc3)cc2c(=O)n1Cc1ccccc1	.	.	86	.	.	/
CC(C)C(=O)Nc1ccc2c(c1)C(=O)N(C)[C@H]1CC[C@H](CC(=O)NCc3ccccc3F)O[C@@H]1CO2	/	/	/	/	/	.
Fc1ccc(-[n+]2nc(Nc3ccccc3)sc2-c2c3ccccc3cc3ccccc23)cc1	.	.	53.3	.	.	86.4
CN(C[C@H]1[C@H](c2ccccc2)[C@@H](CO)N1C(=O)c1ccccc1)C(=O)C1CCC1	/	/	/	/	/	.
COc1ccc(NC(=O)COc2ccccc2)c(OC)c1	.	.	.	.	.	.
COc1ccc(OC)c2nc3c(C(=O)NCCN(C)C)cccc3nc12	.	72.9	89.6	.	.	/
COc1ccc(/C=C2\SC(=S)N(CCC(=O)N(CCO)c3ccccc3)C2=O)cc1OC	.	.	.	.	.	.
COc1cccc(-c2ccc3c(c2)[C@H]2[C@H](CCN2S(=O)(=O)c2ccccc2C)[C@@H](CO)N3C)c1	/	/	/	/	/	.
CCS(=O)(=O)Nc1ccc2c(c1)C(=O)N(C)C[C@H](OC)[C@@H](C)CN(C(=O)C1CCC1)[C@@H](C)CO2	/	/	/	/	/	.
CN(C)c1ncc(S(=O)(=O)c2ccc(Cl)cc2)c(-c2ccccc2)n1	.	.	.	.	.	.
O=C(NC(c1ccccc1)c1c(O)ccc2ccccc12)c1ccccc1Cl (centres undefined)	.	.	.	.	.	/
C[C@H](O)[C@@H]1CN2CCc3c([nH]c4ccc(-c5ccc6c(c5)OCO6)cc34)[C@@H]2C[C@@H]1N(C)C(=O)Nc1cc(Cl)cc(Cl)c1	.	/	67	.	.	.
CCOC(=O)C1=C(CC)Nc2ccccc2N=C1NC(=O)c1ccc(S(=O)(=O)N(C)C)cc1	.	.	.	.	.	.
O=S(=O)(c1ccccc1)N1CCCCN2[C@H](CO)[C@H](c3ccc(-c4ccccc4F)cc3)[C@H]2C1	/	/	/	/	/	114
Brc1ccc2nc(-c3ccc(CN4CCC(c5nc6ccccc6[nH]5)CC4)cc3)c(-c3ccccc3)nc2c1	/	/	/	/	/	101
O=C1Nc2ccccc2C1=Nc1ccccc1-c1ccccc1	78	.	.	.	.	.
CCn1c(SCC#N)nc2cc(S(=O)(=O)N3CCOCC3)ccc21	.	.	.	.	.	.
CC(C)C[C@H]1CNC(=S)N1CC1CCCN1C[C@H](Cc1ccc(O)cc1)N1C[C@H](Cc2ccccc2)N(CC2CCCCCC2)C1=S (some centres undefined)	.	.	.	.	.	.
C/C(=N\NC(=O)c1ccccc1-n1cccc1)c1ccccn1	.	/	.	93	.	71
